Measured values: ChEMBL document CHEMBL3988442, “University of Dundee, Small-Polar-MMV Screening Library” (2021)
Out of some 48,000 compounds screened, about 13,000 (27%) showed an effect of 50% or more. Some of the results follow.

Test system: Wolbachia pipientis
Test: Anti-Wolbachia Cell-Based Screen
Format: functional
Set-up: scale not given: in the data most compounds retested in dose-response had high values
Settings: 5 µM

SMILES	Percent Effect
O=C(c1cnccn1)N1CCc2c(COCC3CC3)cncc2C1	-0.9982%
O=C(CO)N1CC2(CCN(c3ccccc3)C2)C1	-2.652%
CCN1CC2(CCN(CC3COCCO3)CC2)OC1=O (centres undefined)	-23.81%
CC(OCC(F)(F)F)C(=O)N1CCN(S(C)(=O)=O)CC1 (centres undefined)	-14.66%
c1cc(N2CCC(c3nnc(Cn4ccnc4)n3C3CC3)CC2)ccn1	-8.252%
COc1ccccc1CN(Cc1nc2c(cnn2C)c(=O)[nH]1)C1CC1	17.98%
Cc1csc(C2CCCN(C(=O)c3ccc(=O)n(C)n3)C2)n1 (centres undefined)	3.739%
COc1ccccc1OC1CN(C(=O)C2CNCC(=O)N2)C1 (centres undefined)	3.442%
CSCC(C)(O)CNC(=O)Nc1cc(C)cc(C)c1 (centres undefined)	-12.06%
CC(=O)N(c1ccc(C)cc1)c1nc(CN2CCCC(C)C2)cs1 (centres undefined)	4.19%
O=C(CCCn1cncn1)N1CCCCC1c1nccs1 (centres undefined)	-0.08053%
COc1ccc(N2CCN(C(=O)COc3nccc(C)n3)CC2)cc1	79.4%
CNc1cccc(C2CCN(C(=O)c3cccnc3)CC2)n1	107.8%
Cc1csc(C2CCCN(C(=O)c3cnn4ccc(C)nc34)C2)n1 (centres undefined)	-3.808%
CC(=O)N(CCc1nc(-c2cc(C(N)=O)oc2C)cs1)C(C)C	1.206%
COc1ncccc1NC(=O)N(C1CC1)C(C)C(C)C (centres undefined)	116%
CC(C)N(CCSc1ncnc2[nH]ncc12)C(C)C	-23.68%
COc1cccc(-c2cccc(N3CCC(N[C@@H]4CCOC4)CC3)c2)c1	68.86%
O=C(c1cc(COc2ccc3c(c2)OCO3)[nH]n1)N1CC=CC1CO (centres undefined)	-1.873%
COc1cc(C2(C(=O)NC3CCN(CC4CC4)CC3)CC2)ccc1C	28.82%
COc1cc(C(=O)NCc2cc(N3CCOCC3)ncn2)ccn1	5.956%
CCOC(=O)C(C)NC(=O)N1CCN(c2nc3ccccc3n2C)CC1 (centres undefined)	155.3%
OCC1CCCCN1Cc1nc(Cc2ccccc2)no1 (centres undefined)	15.34%
COc1cccc(C2C3=C(COC3=O)Nc3[nH]nc(C)c32)c1O (centres undefined)	0.9958%
CNc1ccnc(N2C[C@@H](C)[C@](O)(C3CCC3)C2)n1	-0.8884%
Cc1cc(CCC(=O)NCc2nccn2C)ccc1Br	125.4%

SMILES	Percent Effect
CCc1n[nH]c(C2CN(C(=O)c3ccnc(N(C)C)c3)CCO2)n1 (centres undefined)	149.1%
COC(=O)N1CCC(NC(=O)N2CCCC2c2ccsc2)CC1 (centres undefined)	22.17%
COc1c(CNCc2cccc(Cn3ccnc3)c2)c(C)nn1C	-8.562%
Cc1ccc(-n2cc(CN3CCOCC3)c(-c3cccc(C)c3)n2)cc1	0.1947%
Cc1cc(-c2cc(N)c(=O)n(CC(=O)NC3CCCC3)n2)c(C)o1	122.3%
CC(SCC(=O)NCCC#N)c1ccc(Cl)cc1 (centres undefined)	5.18%
CCn1cnnc1C1CCN(C(=O)COc2ccccc2)CC1	2.9%
Cn1ccc(C(=O)NCc2ccc(Cn3ccnc3)cc2)cc1=O	-4.475%
O=C(CS(=O)(=O)Cc1cc(Cl)c2c(c1)OCO2)N1CCCCCC1	135.5%
Cc1cc(N(Cc2ccccc2F)C2CC2)n2nc(C(F)(F)F)nc2n1	37.88%
CN(Cc1nc(Cc2cccc(C(F)(F)F)c2)no1)C1CCCCC1	113.9%
COCCn1ccc(=O)c(OCC(=O)Nc2ccccc2)c1C	9.271%
Cc1ncc(CN2CCOC(CN(C)c3cccnn3)C2)s1 (centres undefined)	-7.672%
CS(=O)(=O)NC1CCN(C(=O)c2ccc(Br)o2)C1 (centres undefined)	-2.031%
O=C(O)C(F)(F)F.c1cnc(N2CC3(CCN(CC4CCOC4)CC3)c3ccccc32)nc1 (centres undefined)	-15.18%
Cn1ccnc1COc1ccc(COC(=O)C2CCCO2)cc1 (centres undefined)	0.9583%
Cc1cnn(CC2CCN(CC(O)c3ccc(F)cc3)CC2)c1 (centres undefined)	-5.813%
CC1(C(=O)Nc2ccc(F)c(-n3cccc3)c2)CCOCC1	-9.431%
COc1ccc2c(ccn2CCC(=O)Nc2ccc(C(N)=O)cc2)c1	111.4%
CC(c1ccncc1)N(C)C(=O)NCCOc1ccc(C#N)cc1 (centres undefined)	100.4%
CCOc1cc2c(cc1CN1CCC3(CC1)CNC(=O)C3)CCC2	89%
CCNc1cc2c(nn1)CCN(C(=O)CCc1c(C)noc1Cl)C2	92.82%
CN(C)CCNC(=O)c1cnc2c(c1)nc(-c1ccccc1Cl)n2C	-9.554%
CC(Cn1cccn1)NC(=O)Cc1cccs1 (centres undefined)	8.385%
CC(NC(=O)c1cccnc1N(C)C)c1ccccc1Br (centres undefined)	9.946%
CC(C)C(=O)NC1CCCN(C(=O)c2cc3ccccc3cc2O)C1 (centres undefined)	101.9%

SMILES	Percent Effect
Cc1ccc(C(C(=O)NC(C)(C)CN2CCCC2)N(C)C)cc1 (centres undefined)	96.39%
Cl.Cl.Cl.O[C@@H]1C[C@@](CNCc2ccccn2)(COc2cccnc2)C[C@@H]1O	-17.47%
Cn1cc(CN2C[C@H](N3CCOCC3)[C@@H]3OCCC[C@@H]32)cn1.O=C(O)C(F)(F)F.O=C(O)C(F)(F)F	9.025%
CCN1C(=O)CC(c2cccnc2)C12CCN(c1ncc(F)cn1)CC2 (centres undefined)	-11.62%
Cc1cccc(CN2CCC3(CC2)NC(=O)C[C@H]3c2cnn(C)c2)n1.O=C(O)C(F)(F)F	84.49%
CC(C)(C)c1n[nH]c(C2CN(CCc3cccs3)CCO2)n1 (centres undefined)	121.2%
Cc1ccc2cccc(S(=O)(=O)N(C)CC3CCN(C)CC3)c2n1	117.6%
CC(C#N)CSc1ccccc1NCC(=O)NCc1cccs1 (centres undefined)	-12.24%
CC(=O)NCCNC(=O)c1sc(-c2ccc(C)cc2C)nc1C	-3.584%
Cn1cc(-c2cnc(-c3ccnn3C)nc2)cc1C(=O)NC1CC1	95.89%
CC(C)(CO)CCCNC(=O)N1CCc2c(F)ccc(F)c2C1	36.67%
CCn1c(C2CCCN(Cc3cc(F)ccc3OC)C2)nn(C)c1=O (centres undefined)	-8.154%
Cc1cnn(CC2CN(Cc3cccc(C(=O)N(C)C)c3)CCO2)c1 (centres undefined)	5.735%
Cc1nc(Nc2ccccn2)cc(N2CCN(S(C)(=O)=O)CC2)n1	-12.78%
CN1CCC(N(Cc2ccco2)S(=O)(=O)c2ccc(Br)cc2Cl)CC1	36.62%
O=C1CO[C@@H]2CN(S(=O)(=O)c3ccccc3F)C[C@H]2N1	96.68%
CCc1nc(CN2CCCN(C(=O)C3CCOCC3)CC2)cs1	-0.509%
NC(=O)c1ccc(NC(=O)CCN2CCCC(N3CCCC3)C2)cc1 (centres undefined)	-7.492%
O=C(c1cccs1)N1CCC(O)(CN2CCc3ccccc3C2)C1 (centres undefined)	-8.795%
CCCc1ccc(S(=O)(=O)NCCNC(=O)c2ccoc2)cc1	-13.27%
CCn1ncc2c1C(COCC1CC1)N(Cc1cnn(C)c1)CC2.O=C(O)C(F)(F)F.O=C(O)C(F)(F)F.O=C(O)C(F)(F)F (centres undefined)	-14.36%
Cn1cc(-c2nc(CN3CCOC(Cn4cncn4)C3)cs2)cn1 (centres undefined)	113.5%
COc1cccc(S(=O)(=O)NC(=O)COc2c(C)cccc2C)c1	-5.351%
Cc1ccc(C)c2c1NC(=O)C2CC(=O)O (centres undefined)	5.742%
Cc1ccccc1OCC(=O)N1CCOC2(CNCCOC2)C1 (centres undefined)	-22.9%
O=C(O)Cc1cccc(-n2ccnc2-c2ccc(F)c(Cl)c2)c1	-0.5745%

SMILES	Percent Effect
Cc1cc(C)n(C2CCCN(C(=O)CCNS(C)(=O)=O)C2)n1 (centres undefined)	0.7954%
O=S(=O)(c1ccc(F)cc1)n1cc(Cl)cn1	120.8%
O=C(CCC1CCN(Cc2ncc[nH]2)CC1)Nc1ccccc1Cl	0.1939%
CCc1nc(C)sc1CN1CC[C@@](O)(C2CC2)[C@H](C)C1	90.8%
COC[C@]1(O)CCN(Cc2c[nH]c(CC3CCCC3)n2)CC1(C)C	12.99%
CCCc1cncnc1N1CCC(NCCc2nc(O)cc(O)n2)CC1	12.44%
CCCNC(=O)C[S+]([O-])Cc1csc(C2CCCCC2)n1 (centres undefined)	9.015%
Cc1nn(C)c(C)c1C1CCCN1CCCC#N (centres undefined)	2.05%
CS(=O)(=O)N1CCC2(CCCN(c3ncc(F)cn3)C2)C1 (centres undefined)	6.577%
Cc1nn(C)c(C)c1CCn1cncc1-c1ccc2c(c1)CC(C)N2C.Cl (centres undefined)	101.8%
CN(C)S(=O)(=O)N1CCC(OCCCc2ccccc2)C1 (centres undefined)	-12.64%
COc1c2ccc(C(=O)NCCCn3ncccc3=O)cc2nn1C	16.19%
CNS(=O)(=O)c1cccc(C(C)NCc2ccsc2)c1 (centres undefined)	-13.31%
O=C(c1ccc(O)cc1)N1CCN(C(=O)c2ccc3c(c2)COC3)CC1	-5.572%
CCn1nc2c(cc1=O)CN(CC(=O)Nc1cc(C)no1)CC2	-6.307%
Cc1cc(CN2CCN(C(=O)c3sccc3C3CC3)CC2)on1	-1.767%
O=S(=O)(NCCn1ccc(-c2ccccn2)n1)C1CCCCC1	96.49%
COc1cccc(-c2ncc(CN3CC[C@H]4CC[C@@H](C3)N4)s2)c1	-2.167%
CCc1cc(=O)[nH]c2nnc(SCC(=O)NC)n12	-1.194%
Cn1nc(C2CCCN(Cc3ccc(F)cc3F)C2)c2nccnc21 (centres undefined)	118.1%
CC(=O)c1ccc(CN2CC(Oc3ccccc3C)C2)cc1	1.561%
CN(C(=O)c1ccc(OCC(F)F)nc1)c1ccc2c(c1)CCO2	2.001%
CCNC(=O)N1CCCCC1CCNS(C)(=O)=O (centres undefined)	-13.96%
O=C(NCCN1CCC(c2cccs2)CC1)Nc1cccs1	-15.35%
Cc1ccc(N2CCN(C(=O)[C@@H]3CCC(=O)N3)CC2=O)cc1	107.8%
Cc1ccc(OC2(C(=O)O)CCN(C(=O)c3ccoc3C)CC2)cn1	-1.307%
